From PubChem BioAssay (NCI)
The panel holds about 79,000 compounds, 15% with a hit somewhere; the sample as a whole holds those more often. The source made the active and inactive calls. No stated cut-off is given here; in the data, active means growth inhibition above about 70%; inactive means the rest.

Columns and labels:
[1] = NCI Yeast Anticancer Drug Screen. Data for the rad52 strain (AID 147);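 further: 0% = growth of vehicle-treated control cultures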; settings: S. cerevisiae rad52 mutant growth inhibition, stronger effect = higher value
Method in brief: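 The repair-mutant yeast strain was incubated with compounds, then growth was read and inhibition derived relative to vehicle.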

[2] = NCI Yeast Anticancer Drug Screen. Data for the wt1 strain (AID 149);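 further: 0% = growth of vehicle-treated wt1 cultures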; settings: S. cerevisiae wt1 strain (SPY 50644) growth inhibition, stronger effect = higher value
Method in brief: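 wt1 strain grown with compound or vehicle; inhibition taken from the growth difference.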

[3] = NCI Yeast Anticancer Drug Screen. Data for the rad50EPP+ strain (AID 151);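 further: 0% = growth of vehicle-treated control cultures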; settings: S. cerevisiae rad50 mutant strain, stronger effect = higher value
Method in brief: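 Vehicle-normalised growth inhibition; rad50EPP+ yeast strain, altered in DNA damage repair, compound-treated.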

[4] = NCI Yeast Anticancer Drug Screen. Data for the mgt1 strain (AID 153); settings: S. cerevisiae mgt1 mutant growth inhibition, stronger effect = higher value
Method in brief: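 Vehicle-normalized growth inhibition is determined in mgt1 yeast, a strain selected for a defined alteration in DNA repair or cell cycle control.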

[5] = NCI Yeast Anticancer Drug Screen. Data for the rad14 strain (AID 159);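 further: 0% = growth of vehicle-treated control cultures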; settings: S. cerevisiae rad14 strain growth inhibition, stronger effect = higher value
Method in brief: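 DNA repair-defective yeast, compound-exposed; % growth inhibition derived by comparison with vehicle-treated controls.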

[6] = NCI Yeast Anticancer Drug Screen. Data for the CLN2oe strain (AID 163);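 further: 0% = growth of vehicle-only control cultures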; settings: S. cerevisiae CLN2oe strain, stronger effect = higher value
Method in brief: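 Compounds are applied to yeast harbouring a defined cell-cycle control change; reduced growth compared with vehicle-treated controls gives the value.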

[7] = NCI Yeast Anticancer Drug Screen. Data for the wt2 strain (AID 169);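 further: 0% = growth of vehicle-treated yeast cultures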; settings: S. cerevisiae wt2 strain growth inhibition, stronger effect = higher value
Method in brief: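 Against vehicle-treated controls, the growth of yeast exposed to each compound was compared, and the inhibition was recorded.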

[8] = NCI Yeast Anticancer Drug Screen. Data for the mlh1 strain (AID 171);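 further: 0% = growth of vehicle-treated control cultures of the same strain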; settings: S. cerevisiae mlh1 strain growth inhibition, stronger effect = higher value
Method in brief: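 Measured: yeast growth. Reference: vehicle-treated controls. Organism: strain with a defined alteration affecting DNA damage repair or cell cycle control, treated with compound.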

[9] = NCI Yeast Anticancer Drug Screen. Data for the sgs1 strain (AID 173);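 further: 0% = growth of vehicle-only control cultures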; settings: S. cerevisiae sgs1 mutant, stronger effect = higher value
Method in brief: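 Each compound was added to cultures of the altered yeast strain. Growth was recorded, and inhibition was derived by comparison with vehicle controls.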

[10] = NCI Yeast Anticancer Drug Screen. Data for the rad18 strain (AID 177); settings: S. cerevisiae rad18 mutant growth inhibition, stronger effect = higher value
Method in brief: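 Vehicle-treated cultures served as the baseline for scoring compound-induced growth inhibition in DNA-repair-mutant yeast.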

[11] = NCI Yeast Anticancer Drug Screen. Data for the rad50 strain (AID 155);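 further: 0% = growth of vehicle-only cultures of the same strain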; settings: S. cerevisiae rad50 strain growth inhibition, stronger effect = higher value
Method in brief: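 DNA repair mutant yeast, compound exposure, growth read-out; inhibition is taken relative to vehicle.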

[12] = NCI Yeast Anticancer Drug Screen. Data for the mec2-1 strain (AID 157); settings: S. cerevisiae mec2-1 strain, stronger effect = higher value
Method in brief: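 Mutant yeast (mec2-1) grown with compound; growth inhibition relative to vehicle control reported.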

[13] = NCI Yeast Anticancer Drug Screen. Data for the sgs1 mgt1 strain (AID 161);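 further: 0% = growth of cultures given vehicle only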; settings: S. cerevisiae sgs1 mgt1 strain, stronger effect = higher value
Method in brief: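 Growth of a repair-deficient yeast mutant was monitored after compound treatment and expressed as inhibition relative to vehicle-treated cultures.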

[14] = NCI Yeast Anticancer Drug Screen. Data for the cln2 rad14 strain (AID 165);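 further: 0% = growth equal to vehicle treated cultures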; settings: S. cerevisiae cln2 rad14 strain, stronger effect = higher value
Method in brief: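 Readout is yeast growth inhibition versus vehicle-treated controls, using a strain with cln2 and rad14 alterations exposed to compound.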

[15] = NCI Yeast Anticancer Drug Screen. Data for the bub3 strain (AID 167); settings: S. cerevisiae bub3 mutant strain, stronger effect = higher value
Method in brief: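 In this screen, a yeast mutant lacking normal mitotic checkpoint function is challenged with compound. Relative growth versus vehicle gives the inhibition value.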

[16] = NCI Yeast Anticancer Drug Screen. Data for the mlh1 rad18 strain (AID 175); settings: S. cerevisiae mlh1 rad18 strain growth inhibition, stronger effect = higher value
Method in brief: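 Genetically defined yeast (DNA repair-deficient) exposed to compounds; growth inhibition determined relative to vehicle.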

[17] = at 5.0 µM (retest, dose inferred, filed as 0.5)
[18] = at 50.0 µM (retest, dose inferred, filed as 5.0)

Measured: growth inhibition

O=C(O)c1ccccc1.[Ag]
inactive: [6]; at 1.2 µM 50%
active: [1]; at 1.2 µM 72% | [1]; at 3.7 µM 101% | [1]; at 11.0 µM 99% | [1]; at 33.0 µM 98% | [1]; at 100.0 µM 98% | [2]; at 1.2 µM 88% | [2]; at 3.7 µM 101% | [2]; at 11.0 µM 99% | [2]; at 33.0 µM 99% | [2]; at 100.0 µM 99% | [3]; at 1.2 µM 94% | [3]; at 3.7 µM 101% | [3]; at 11.0 µM 99% | [3]; at 33.0 µM 99% | [3]; at 100.0 µM 98% | [4]; at 1.2 µM 98% | [4]; at 3.7 µM 101% | [4]; at 11.0 µM 99% | [4]; at 33.0 µM 99% | [4]; at 100.0 µM 99% | [5]; at 1.2 µM 91% | [5]; at 3.7 µM 101% | [5]; at 11.0 µM 99% | [5]; at 33.0 µM 99% | [5]; at 100.0 µM 99% | [6]; at 3.7 µM 101% | [6]; at 11.0 µM 98% | [6]; at 33.0 µM 98% | [6]; at 100.0 µM 98% | [7]; at 1.2 µM 76% | [7]; at 3.7 µM 101% | [7]; at 11.0 µM 99% | [7]; at 33.0 µM 99% | [7]; at 100.0 µM 99% | [8]; at 1.2 µM 96% | [8]; at 3.7 µM 101% | [8]; at 11.0 µM 99% | [8]; at 33.0 µM 99% | [8]; at 100.0 µM 99% | [9]; at 1.2 µM 75% | [9]; at 3.7 µM 101% | [9]; at 11.0 µM 99% | [9]; at 33.0 µM 99% | [9]; at 100.0 µM 99% | [10]; at 1.2 µM 74% | [10]; at 3.7 µM 101% | [10]; at 11.0 µM 99% | [10]; at 33.0 µM 99% | [10]; at 100.0 µM 99%

Oc1ccccc1N=Cc1ccc(Cl)cc1
active: [11]; at 100.0 µM 82% | [15]; at 11.0 µM 70% | [15]; at 33.0 µM 78% | [15]; [18] 73% | [15]; at 50.0 µM 71.5% | [15]; at 100.0 µM 81% | [10]; at 100.0 µM 87%
inactive: [1]; at 1.2 µM 5% | [1]; at 3.7 µM 10% | [1]; at 11.0 µM 20% | [1]; at 33.0 µM 29% | [1]; at 100.0 µM 39% | [2]; at 1.2 µM 14% | [2]; at 3.7 µM 12% | [2]; at 11.0 µM 10% | [2]; at 33.0 µM 15% | [2]; at 100.0 µM 17% | [3]; at 1.2 µM 6% | [3]; at 3.7 µM 21% | [3]; at 11.0 µM 35% | [3]; at 33.0 µM 52% | [3]; at 100.0 µM 59% | [11]; at 1.2 µM 9% | [11]; at 3.7 µM 54% | [11]; [17] 16% | [11]; at 11.0 µM 42% | [11]; at 33.0 µM 59% | [11]; [18] 26% | [11]; at 50.0 µM 32% | [12]; at 1.2 µM 17% | [12]; at 3.7 µM 16% | [12]; [17] -23% | [12]; at 11.0 µM 18% | [12]; at 33.0 µM 22% | [12]; [18] 24% | [12]; at 50.0 µM 29.1% | [12]; at 100.0 µM 40% | [5]; at 1.2 µM 5% | [5]; at 3.7 µM 5% | [5]; at 11.0 µM 11% | [5]; at 33.0 µM 20% | [5]; at 100.0 µM 34% | [13]; [17] 20% | [13]; [18] 24% | [13]; at 50.0 µM 25.6% | [6]; at 1.2 µM -4% | [6]; at 3.7 µM -2% | [6]; at 11.0 µM -1% | [6]; at 33.0 µM 1% | [6]; at 100.0 µM 9% | [14]; [17] 2% | [14]; [18] 14% | [14]; at 50.0 µM -9.8% | [15]; at 1.2 µM 33% | [15]; at 3.7 µM 55% | [15]; [17] 56% | [7]; at 1.2 µM 14% | [7]; at 3.7 µM 16% | [7]; at 11.0 µM 4% | [7]; at 33.0 µM 8% | [7]; at 100.0 µM 13% | [8]; at 1.2 µM 12% | [8]; at 3.7 µM 10% | [8]; at 11.0 µM 11% | [8]; at 33.0 µM 18% | [8]; at 100.0 µM 27% | [9]; at 1.2 µM 17% | [9]; at 3.7 µM 13% | [9]; at 11.0 µM 19% | [9]; at 33.0 µM 23% | [9]; at 100.0 µM 29% | [16]; [17] 41% | [16]; [18] 53% | [16]; at 50.0 µM 60.5% | [10]; at 1.2 µM 17% | [10]; at 3.7 µM 30% | [10]; at 11.0 µM 43% | [10]; at 33.0 µM 64%

CCC(=O)N(c1ccccc1)C(C)CN1CCC(O)(c2cccc(C(F)(F)F)c2)CC1 (stereo not drawn)
active: [1]; at 100.0 µM 83% | [11]; at 100.0 µM 76%
inactive: [1]; at 1.2 µM 0% | [1]; at 3.7 µM 4% | [1]; at 11.0 µM 13% | [1]; at 33.0 µM 27% | [2]; at 1.2 µM 2% | [2]; at 3.7 µM 6% | [2]; at 11.0 µM 11% | [2]; at 33.0 µM 22% | [2]; at 100.0 µM 46% | [3]; at 1.2 µM -3% | [3]; at 3.7 µM -3% | [3]; at 11.0 µM -1% | [3]; at 33.0 µM -2% | [3]; at 100.0 µM -1% | [11]; at 1.2 µM -2% | [11]; at 3.7 µM -7% | [11]; [17] 21% | [11]; at 11.0 µM 3% | [11]; at 33.0 µM 26% | [11]; [18] 4% | [11]; at 50.0 µM 62.3% | [12]; at 1.2 µM 0% | [12]; at 3.7 µM 7% | [12]; [17] -2% | [12]; at 11.0 µM 17% | [12]; at 33.0 µM 23% | [12]; [18] 10% | [12]; at 50.0 µM 10.2%
